Experimental data published in PubChem BioAssay (NCI).
The panel holds about 83,000 compounds, 20% with a hit somewhere; the sample as a whole holds those more often.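 The endpoint reported here, percent growth, reads 100 for growth as untreated, 0 for no net growth and -100 for all cells dead.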 A number with no mark means an inactive call. Active and inactive are the calls of the source. How the source made its calls: active means growth percent below 10; inactive means the rest.

These molecules were tested on ACHN renal (assay: NCI-60 one-dose screen, 48 h (100 = growth as untreated, 0 = no growth, -100 = all killed)). Details: 10 µM unless noted.

| Structure (SMILES) | growth |
| --- | --- |
| CC(C)c1sc(NC(=O)c2cc(NC(=O)c3cc(NC(=O)c4nccn4C)cn3C)cn2C)nc1C(=O)NCCCN(C)C | 108% |
| COc1c(F)ccc(C(=O)Nc2ccc3nc(NC(=O)C4CCCN(S(=O)(=O)c5ccc(Cl)cc5)C4)sc3c2)c1F (stereo unspecified) | 86.7% |
| O=C(N1c2ccccc2Sc2ccccc21)n1ccc2cccnc21 | 88.2% |
| Cn1cc(-c2cc(N)n3nc(-c4cn(C)c5ncc(Br)cc45)cc3n2)c2cc(Br)cnc21 | 1.23% (active) |
| CC1=C(C#N)C2=NNCC(c3ccccc3)=NN2C(c2ccccc2)=C1 | 110% |
| C=C1CC[C@@H]2[C@]3(C)COC(c4cn[nH]c4-c4ccc(F)cc4)O[C@@H]3CC[C@@]2(C)[C@@H]1C/C=C1/C(=O)OCC1O (stereo partly specified) | -80.3% (active) |
